Assay results taken from the OligoGym collection.

Molecular target: ACYP1
Test: pooled miR-30 sensor sort-seq; sequence = guide strand
Conditions: shRNA
Further: reference of the scale not given here.

| Sequence | sensor-assay potency score (higher = more potent) |
| --- | --- |
| TCTTGTTTCAAGCCATTCCTGC | -0.475 |
| TGTGTGATTTAGGACTTCCTCT | -0.445 |
| TATTAACACACAATAGTTCTAT | 0.336 |
| TCCAACTTCAAGATGACTTTTT | -1.37 |
| TCATTGTTGAAGTTTGCTTTGT | -0.429 |
| TTCATAATCCACTGATATCAGG | -1.09 |
| TTCATTGTTGAAGTTTGCTTTG | -0.707 |
| TTTCATTGTTGAAGTTTGCTTT | 0.5 |
| TTGTGTACAGTGGTAATCCTTC | -0.227 |
| TCGATGTGTGATTTAGGACTTC | -0.511 |
| TTGTCGATGTGTGATTTAGGAC | -0.517 |
| ATAACTTATTGACTAATGCTAA | -0.709 |
| TTCCTGCATATGACGCACCTTG | -0.872 |
| AAAAATTTCATAATCCACTGAT | 0.598 |
| TGTCCTTGCACTGTGCCCCGGT | 0.12 |

Molecular target: ACYP2
Test: as above
Conditions: shRNA

| Sequence | sensor-assay potency score (higher = more potent) |
| --- | --- |
| TCATTAGAAAAGTTTGTGCGGT | -0.214 |
| TATTTTCCTAGCTTCATCTTCT | 1.16 |
| TTTCCTAGCTTCATCTTCTGTA | 0.952 |
| TCTGTATACATTCTGAAGCAAA | -1.22 |
| TTCATTAGAAAAGTTTGTGCGG | 0.328 |
| TATTCAAGCTTAGAGATGGTTT | -0.574 |
| TTTAGTAGCACGTACAGTCGCT | 0.0895 |
| TAGTCTTAAGAACATACAGTAT | -1.07 |
| TTGCTTGTTGAAAACATAGTTG | -0.594 |
| TGGAATTGACTTTGTCTTCTGG | -0.0277 |
| ATCTTCTGTATACATTCTGAAG | -1.49 |
| TACTCTGCTACTATTATTCTAG | -0.38 |
| TTGAGTAAAATTATTTCAGTGT | 0.361 |
| TTGCTGGTATTCTTCACCCAGC | -1.24 |
| TTTTCATTAGAAAAGTTTGTGC | -0.116 |
| TTTGCTGGTATTCTTCACCCAG | -0.785 |
| TATTCTAGTATACATAGTCTTA | -0.674 |
| TTGACTTTGTCTTCTGGCCCCT | 0.0313 |
| TTCATCTTCTGTATACATTCTG | 0.635 |
| TTTTCCTAGCTTCATCTTCTGT | -0.817 |
| TTCTAGTATACATAGTCTTAAG | -1.46 |
| TAGTAGCACGTACAGTCGCTTA | -1.19 |
| TTAGTAGCACGTACAGTCGCTT | -0.537 |
| TTCCTAGCTTCATCTTCTGTAT | -0.685 |
